The text below walks through data of PubChem BioAssay AID602449 (Sanford-Burnham Center for Chemical Genomics, 2012).

Out of some 360,000 compounds screened, about 5,000 (1.4%) were called active. The sample as a whole holds a higher share of actives than the screen did. Values without a mark were called inactive.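 How the source made its calls: active means inhibition of 50% or more, scaled per plate between neutral and stimulator controls; inactive means the rest.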

The assay is described as follows: mitochondrial permeability transition pore inhibitors, primary screen, biochemical, isolated mouse mitochondria, absorbance (AID 602449).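 Further: 0% = DMSO wells given calcium and 100% = 1 mM EGTA wells.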 The note with it: Ca2+ swelling absorbance, 30 min, at 10 µM, hits give high values.
By inhibition is commonly meant the change of the read-out against control, counted positive when it falls. Regarding `S=C(Nc1cccc(Cl)c1)Nc1ccc2cn[nH]c2c1`, the inhibition is 55% (active). Take `CCOC(=O)C1CCN(C(=O)CSc2cc(=O)n(C)c3ccccc23)CC1`: the inhibition was 0.5%. For `CN(c1cccc(NC(=O)c2ccc(CN3CCc4ccccc4C3)cc2)c1)S(C)(=O)=O`, the inhibition was 0%.

Regarding `CC(C)c1ccc(CC(=O)N2CCC2(C)C(=O)NS(=O)(=O)c2ccc(C(C)(C)C)cc2)cc1` (centres undefined), the inhibition was 1.8%. Next, `O=C(NCCc1ccccc1)c1ccc2c(c1)N(Cc1ccccc1)CCS2`: 0.6%; `CC(Oc1ccc(F)cc1)C(=O)Nc1ccccc1C(=O)NC1CC1` (centres undefined): -1.6%; `COC(=O)Nc1nc2ccc(Sc3ccccc3)cc2[nH]1`: 1.2%. As to `CCc1nccn1S(=O)(=O)c1cccc([N+](=O)[O-])c1`, the inhibition was 0.1%. On to `CCCOCC(O)CC(CC)C(=O)NNC(=S)Nc1ccccc1` (centres undefined), for which the inhibition is 1.7%. For `Cc1nn(C)cc1C(=O)NNC(=S)Nc1ccc(Cl)cc1`, the inhibition is 1.7%. Next, `O=C(Nc1ccccc1)Nc1nnc(COc2ccccc2F)s1`: 69.5% (active); `CCOC(=O)C1CCN(C(=O)Cc2c(C(=O)O)[nH]c3ccccc23)CC1`: 0.3%.

`CN(C)CCn1c2c(c(SCC(=O)NCc3ccccc3)nc1=O)CCC2`: the inhibition was -1%. As for `N#Cc1c(-c2ccccc2)nc(SCc2cccc(C(F)(F)F)c2)[nH]c1=O`, the inhibition is 49.1%. Take `O=C(Nc1cccc(S(=O)(=O)Nc2ccc(Cl)cc2)c1)c1ccc2c(c1)OCCO2`: the inhibition is 77.8% (active).

Turning to `COc1ccc(S(=O)(=O)NNC(=O)Nc2ccc(C)cc2)c(OC)c1`, the inhibition was -0.8%. `COC(=O)Nc1ncc(CN2C(=O)c3ccccc3C2=O)s1`: the inhibition was -1.2%. As for `C/C(=N/NC(=S)Nc1ccccc1)c1ccc2c(c1)OCO2`, the figure is -0.4%; as for `Cc1cc(C)n2nc(C(=O)OCC(=O)N(CCC#N)c3ccc(F)cc3)nc2n1`, -0.4%.

Turning to `O=C(CC(O)(C(F)(F)F)C(F)(F)F)Nc1ccc(Cl)c(Cl)c1`, the inhibition is 84.6% (active). Turning to `C/C(=N/NC(=O)C1COc2ccccc2O1)c1ccco1` (centres undefined), the inhibition is 0.4%. Consider `CCOC(=O)Nc1ccc2c(c1)N(C(=O)CCN1CCN(CCO)CC1)c1ccccc1CC2`, for which the inhibition was 0.2%. As to `COc1ccc(NC(=O)CN(C)C(=O)c2cccc(S(=O)(=O)N3CCN(c4ccccc4)CC3)c2)cc1`, the inhibition was 1.3%. On to `COc1cc(NC(=O)c2ccccc2NS(=O)(=O)c2ccc(Cl)s2)cc(OC)c1`, for which the inhibition was 67% (active). As to `c1ccc2c(c1)CSc1sccc1C2=C1CCNCC1`, the inhibition was 94.3% (active). As for `CCCCNc1c(-c2cccc(Sc3ccc(OC)cc3)c2)nc2ccccn12`, the figure is 6.5%.

`CCCNC(=O)C1(C)CCN1C(=O)C1(c2ccccc2)CC1` (centres undefined): the inhibition is -0.6%. Take `CC(=O)c1cccc(OCc2cc(C(=O)NC(C)Cc3cccnc3)no2)c1` (centres undefined): the inhibition is 0%. As for `COc1ccc(C(N)c2csc(NC(=O)Nc3cccc(C(F)(F)F)c3)n2)cc1` (centres undefined), the figure is 0.9%. Next, `Cc1ccoc1C(=O)Nc1cccc(Oc2ccccc2)c1`: -0.1%; `CCCC1CC(C)(C(=O)Cn2[nH]c(=O)ccc2=O)OC1=O` (centres undefined): -1.2%; `COc1ccc(/C=C2/SC(=O)N(CCCCCC(=O)Nc3ccccc3C(=O)O)C2=S)cc1`: 60% (active). For `COC(=O)c1ccc(CNC(=O)C2CCC(=O)N(Cc3cccc(F)c3)C2)cc1` (centres undefined), the inhibition is -0.2%.

`CC(=O)Nc1ccc(NC(=O)COc2ccccc2C(=O)Nc2cccc(Cl)c2Cl)cc1`: the inhibition is 6.8%.

`CCCOc1ccc(C(=O)C(CCC(CNCC)C(=O)c2ccc(OCCC)cc2)CNCC)cc1` (centres undefined): the inhibition was 73.6% (active).

Take `CCOC(=O)c1c(NC(=O)COC(=O)c2ccc(S(=O)(=O)C(F)F)cc2)sc(C(=O)N(C)C)c1C`: the inhibition was -0.1%. Regarding `Cc1ccc(-c2noc(CCC(=O)Nc3ccccc3N3CCN(C)CC3)n2)cc1`, the inhibition was 79.9% (active). On to `COc1ccc(S(=O)(=O)N2CCCCC2)cc1C(=O)NC1CCS(=O)(=O)C1` (centres undefined), for which the inhibition was 0.2%. With `C/C(=N/NC(=O)c1cc(Cl)ccc1O)C12CC3CC(CC(C3)C1)C2`, the inhibition was 9.3%. On to `Cc1ccc(C(=O)Nc2ccn(C)n2)cc1`, for which the inhibition is 1.3%.

In the case of `COc1ccc(C(=O)NC2CC(C)(C)Cc3c2cnn3-c2ccccc2C)o1` (centres undefined), the inhibition is -1.2%. For the compound `COc1ccc(N(CC(=O)N2CCOCC2)S(=O)(=O)c2ccccc2)cc1Cl`, the inhibition was 1.3%. Next, `Cc1cc(C)c(NC(=O)C[N+](C)(C)CC(O)COc2cccc3ccccc23)c(C)c1` (centres undefined): 80.5% (active); `O=C(O)Cc1ccc(NC(=O)Nc2cccc3ccccc23)cc1`: 0.9%.

As to `O=C(NNC(=O)c1ccc(-c2ccccc2)cc1)Nc1ccccc1`, the inhibition is 2.8%.

With `CCc1nc2c(OCCOc3ccc(F)cc3)cccn2c1N(C)C(=O)c1ccccc1F`, the inhibition was 0.6%.

As to `C/C(=N\NC(=S)NCc1ccccc1)c1ccc(Cl)cc1`, the inhibition is 3.5%. `Cc1ccc2c(c1)C1CN(C)CCC1N2S(=O)(=O)c1cccc(F)c1` (centres undefined): the inhibition was 0.2%. As for `O=[N+]([O-])c1ccc(N=NNc2ccc([N+](=O)[O-])cc2)cc1`, the inhibition was 21.4%.

Consider `COc1ccc(S(=O)(=O)N2CCN(C(C)C(=O)Nc3ccc(C(C)C)cc3)CC2)cc1` (centres undefined), for which the inhibition was 0.5%. As for `COc1cc(S(=O)(=O)Nc2ncn[nH]2)ccc1Cl`, the inhibition is -1.7%. Take `CCNS(=O)(=O)c1ccc(NC(=O)c2cncc(Br)c2)cc1`: the inhibition is -1.5%. Regarding `CN(C)CCN=c1cc(-c2ccccc2)oc2ccc(Cl)cc12`, the inhibition is 3%. For `Cc1c(C(=O)O)nnn1-c1nonc1N`, the inhibition was -1.7%. As for `COC(C[C@H](O)CC(=O)COCc1ccccc1)OC`, the figure is -0.4%; as for `Cc1cccc(-c2nc3ccc(C(=O)NCCN4CCN(C)CC4)cc3nc2-c2cccc(C)c2)c1`, 55.9% (active); as for `Cc1[nH]c2ccccc2c1-c1ccc(Cl)nn1`, -1%. Consider `CCc1ccc(CN(C)C(C)C(=O)Nc2ccc(S(=O)(=O)N3CCCC3)cc2)cc1` (centres undefined), for which the inhibition was 0.2%. Next, `Cc1c(Cl)cccc1NC(=O)[C@@]1(CC(=O)O)CC(/C=C/c2ccccc2)=NO1`: -0.3%.
